The list is not random: actives were taken first. Their share in the collection is about 6.2%.
RORgamma inh: ROR gamma (mouse) transcription inhibition; P51450; Drosophila S2 Gal4-RORgamma UAS-luciferase reporter, 20 h; AID 2551; actives 5.4% (n = 310,000); Potency, µM (doses to about 53.6 µM), for inactives: at the highest dose activity change, negative = inhibition, most hits filed as inhibitors; further: nearly all actives have a fitted effect of over 60% in size
Target sequence (P51450 whole entry, looked up, the tested form may be a part): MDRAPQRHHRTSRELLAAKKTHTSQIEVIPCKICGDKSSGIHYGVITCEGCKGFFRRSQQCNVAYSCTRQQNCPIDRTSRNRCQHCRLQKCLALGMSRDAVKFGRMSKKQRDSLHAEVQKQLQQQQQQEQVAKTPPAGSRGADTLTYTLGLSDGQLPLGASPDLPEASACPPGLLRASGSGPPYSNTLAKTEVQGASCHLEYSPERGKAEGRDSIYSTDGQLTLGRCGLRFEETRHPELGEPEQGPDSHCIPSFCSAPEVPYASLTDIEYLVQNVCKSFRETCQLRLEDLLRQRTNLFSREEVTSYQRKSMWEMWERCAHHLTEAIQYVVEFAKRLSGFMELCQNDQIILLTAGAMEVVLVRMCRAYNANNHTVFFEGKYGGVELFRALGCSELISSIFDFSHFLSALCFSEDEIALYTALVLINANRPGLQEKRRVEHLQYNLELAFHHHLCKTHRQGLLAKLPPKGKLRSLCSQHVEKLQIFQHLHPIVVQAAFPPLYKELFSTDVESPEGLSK
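Schneider cells (Drosophila), stable Gal4 DBD–ROR gamma + UAS-luc; 1 hr cmpd preincubation; Cu2+ induction 700 uM final; 20 hr ambient; luminescence.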
Luc counter: Kinase-Glo luciferase inhibition (counter-screen). actives 0.28% (n = 200,000). Potency, µM (series often up to 38.3 µM), inactives show at the highest dose activity change, negative = inhibition, actives largely listed as inhibitors. Kinase-Glo luciferase, ATP luminescence, 8 min. Q27757; further: nearly all actives have a fitted effect of over 60% in size
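Recombinant Kinase-Glo luciferase, 10 uM ATP (linear range), luciferin; imidazole pH 7.2 / KCl / MgCl2 / Tween / BSA buffer; 8 min RT; luminescence.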
Gal4-VP16 FLuc: inhibits Gal4-VP16 luciferase reporter, ROR gamma counter-screen; actives 3.5% (n = 310,000); Drosophila S2 Gal4-VP16 UAS-luciferase, luminescence, 20 h; Potency, µM (titrated, usually from 53.6 µM), without a hit: at the highest dose activity, negative = inhibition, usual class: inhibitors;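 further: Gal4-VP16 expression switched on by copper sulfate through the metallothionein promoter; nearly all actives have a fitted effect of over 50% in size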
The depositor's hits bear a star; [ ] = dose if it differs, or a comment. The call rests on the fitted dose curve; in most records, active means well fitted curve in the direction sought with a large enough effect; inconclusive means small, poorly fitted or top-dose-only effect, or another doubt; inactive means no such curve, though single readings can be large; an effect the other way counts as inactive or inconclusive. On the % scale 0 is the no-effect control and ±100 the full control effect; potency means the concentration at half of the fitted maximal effect.

`COc1ccc(-c2csc(NC(=O)CC(C)C)n2)cc1` gave RORgamma inh inconclusive, Luc counter -4% and Gal4-VP16 FLuc 2%.
For O=S(=O)(Nc1ccc(S(=O)(=O)Nc2nccs2)cc1)c1ccc2c(c1)OCCO2 the results were RORgamma inh -1%, Luc counter -4% and Gal4-VP16 FLuc 9%.
CC(Oc1ccc(Br)cc1)C(=O)Nn1c(=S)[nH]c2ncccc2c1=O (stereo unspecified) was read as RORgamma inh -36%, Luc counter 0% and Gal4-VP16 FLuc -1%.
`C/C(=N\N=C(N)N)c1ccc(Cl)c(Cl)c1` gave RORgamma inh 16%, Luc counter 4% and Gal4-VP16 FLuc 7%.
Screening CCc1sc(C(=O)Nc2nc(C)cs2)cc1C returned RORgamma inh 5µM* and Gal4-VP16 FLuc 11µM*.
Screening Cc1nnc(SCc2ccccc2CSc2nnc(C)s2)s1 returned RORgamma inh 38%, Luc counter -1% and Gal4-VP16 FLuc 3%.
Screening COc1ccccc1C(=O)Nc1nnc(-c2ccc(F)cc2)o1 returned RORgamma inh 7.9µM*, Luc counter -4% and Gal4-VP16 FLuc 11µM*.
Cc1ccc(S(=O)(=O)NC(=O)Nc2nccs2)cc1 was read as RORgamma inh -1% and Gal4-VP16 FLuc 4%.
`CCCCCc1cc(=O)oc2c(C(CCN(CC)CC)c3ccc(OC)cc3)c(OC)cc(OC)c12` (stereo unspecified) gave RORgamma inh inconclusive and Gal4-VP16 FLuc 8.9µM*.
For Cc1ccc2occ(/C=N/NC(=O)c3ccccc3Br)c(=O)c2c1 the results were RORgamma inh -21% and Gal4-VP16 FLuc -15%.
COc1ccc(-n2cc(-c3ccccc3)c3c(NCCOCCO)ncnc32)cc1 was read as RORgamma inh -12% and Gal4-VP16 FLuc -13%.
`CCN(CC(=O)Nc1ccc2c(c1)OC(F)(F)O2)Cc1nc2ccccc2c(=O)[nH]1` gave RORgamma inh 10µM*, Luc counter -3% and Gal4-VP16 FLuc inconclusive.
`O=C(OCc1cn(Cc2ccccc2)nn1)c1ccccc1` gave RORgamma inh 28% and Gal4-VP16 FLuc -6%.
Screening Cn1c(=O)n(C)c2cc(S(=O)(=O)N3CCN(c4ccccc4)CC3)ccc21 returned RORgamma inh -16% and Gal4-VP16 FLuc -1%.
`CN(Cc1ccon1)C(=O)CC1C(=O)NCCN1CC1CCCCC1` (stereo unspecified) gave RORgamma inh -21%, Luc counter 0% and Gal4-VP16 FLuc -6%.
`O=C(/C=C/c1cccs1)NC(=S)NNC(=O)Cc1cccs1` gave RORgamma inh 11µM*, Luc counter -11% and Gal4-VP16 FLuc inconclusive.
COCC(=O)N1CCC2(CCCN(C(=O)Nc3cccc(F)c3)C2)CC1 was read as RORgamma inh 4%, Luc counter 1% and Gal4-VP16 FLuc 4%.
Screening S=c1nc(SCc2ccccc2)[nH]c2ccccc12 returned RORgamma inh 1.4µM*, Luc counter -1% and Gal4-VP16 FLuc 10µM*.
`CSCC[C@H](N)C(=O)N[C@@H](CCCN=C(N)N)C(=O)N[C@@H](CC(C)C)C(=O)N[C@@H](Cc1ccccc1)C(=O)N[C@H](C(=O)O)C(C)C` gave RORgamma inh 4% and Gal4-VP16 FLuc -4%.
`S=C1NC=NC2N=CNC12` (stereo unspecified) gave RORgamma inh 4% and Gal4-VP16 FLuc 8%.
Screening Cc1ccc(C(=O)O)cc1Nc1ncnc2sc3c(c12)CCC3 returned RORgamma inh -33% and Gal4-VP16 FLuc 1%.
Screening CC1(C)Cc2c(sc(NC(=O)COc3cccc4ccccc34)c2C#N)C(C)(C)N1 returned RORgamma inh 8.9µM* and Gal4-VP16 FLuc 5µM*.
`O=C(Oc1ccccc1)C1O[C@@H]1c1ccccc1` (stereo partly specified) gave RORgamma inh -23%, Luc counter 0% and Gal4-VP16 FLuc -8%.
For COC(=O)c1cnn(-c2nc(OC)cc(OC)n2)c1C the results were RORgamma inh -19%, Luc counter 0% and Gal4-VP16 FLuc -5%.
`CCCCS(=O)(=O)N1C2=NC(C(=O)OC)=C(C(=O)OC)[C@@H]3N(C)c4ccccc4[C@]23C[C@H]1C(=O)OC` gave Luc counter -5%[7.66 µM].
Cc1ccc(S(=O)(=O)CC(CN2CCCCC2)N2CCCCC2)cc1 (stereo unspecified) was read as RORgamma inh 2.8µM*, Luc counter 9% and Gal4-VP16 FLuc -19%.
Clc1cc(Cl)cc(C2=N[C@@H](Cc3ccccc3)CO2)c1 was read as RORgamma inh -29%, Luc counter -2%[39.9 µM] and Gal4-VP16 FLuc 3%.
`CCCCS(=O)(=O)N1CCc2nc(COc3ccccc3)c3c(c2C1)CO[C@@H](C)C3` gave Luc counter 0%[7.66 µM].
CSc1nc2ccc3nc(NC(=O)c4ccc(C)cc4)sc3c2s1 was read as RORgamma inh -15%, Luc counter 3% and Gal4-VP16 FLuc -6%.
For CCOC(=O)C1=C(Cc2ccc(C)cc2)C(=O)c2ccccc2C1=O the results were RORgamma inh 11µM*, Luc counter -3% and Gal4-VP16 FLuc inconclusive.
c1ccc(C2CSc3ccccc3N2)cc1 (stereo unspecified) was read as RORgamma inh -11% and Gal4-VP16 FLuc -3%.
For O=c1c2ccccc2[nH]c(=S)n1Cc1ccccc1 the results were RORgamma inh 4µM* and Gal4-VP16 FLuc 5µM*.
Screening CC(=O)Oc1ccc(/C=C2\C=C(c3ccc(C)cc3)OC2=O)cc1 returned RORgamma inh 0.45µM* and Gal4-VP16 FLuc inconclusive.
Screening O=C(c1ccco1)N1CCC2(CCCN(c3ccccc3)C2)CC1 returned RORgamma inh 42%, Luc counter -3% and Gal4-VP16 FLuc 1%.
c1ccc(-c2nnnn2-c2ccccc2)cc1 was read as RORgamma inh 18% and Gal4-VP16 FLuc -8%.
`COc1ccccc1Nc1nc(N)nc(CN2CCc3ccccc3C2)n1` gave RORgamma inh 11µM*, Luc counter 2% and Gal4-VP16 FLuc inconclusive.
For CN(C)NC(=S)Nc1ccc2nc(-c3ccccn3)c(-c3ccccn3)nc2c1 the results were RORgamma inh 13µM*, Luc counter 3% and Gal4-VP16 FLuc 16µM*.
For COc1cccc(N2CCN(C(=O)CN(C)S(=O)(=O)c3ccc4c(c3)CCC(=O)N4)CC2)c1 the results were RORgamma inh -40%, Luc counter 0% and Gal4-VP16 FLuc 2%.
`Cc1oc(S(=O)(=O)N(C)C)cc1C(=O)Nc1ccc(Cl)cc1` gave RORgamma inh 0% and Gal4-VP16 FLuc -6%.
`S=c1[nH]cnc2scc(-c3ccccc3)c12` gave RORgamma inh 0.5µM*, Luc counter -1% and Gal4-VP16 FLuc 0.5µM*.
Screening CC1=CC(C)(C)Nc2ccc(OC(=O)c3cccnc3)cc21 returned RORgamma inh 0.5µM*, Luc counter -1% and Gal4-VP16 FLuc 0.79µM*.
`Cc1nnc(NC(=O)c2ccc(S(=O)(=O)N3CCCCCC3)cc2)o1` gave RORgamma inh 0.71µM*, Luc counter -3% and Gal4-VP16 FLuc 1.3µM*.
Screening O=C(Nc1ccc(NC(=O)c2cccs2)c(Cl)c1)c1ccco1 returned RORgamma inh -20%, Luc counter -3% and Gal4-VP16 FLuc -14%.

Screens deposited in PubChem by National Center for Advancing Translational Sciences (NCATS).
